Bioassay records deposited in PubChem BioAssay by National Center for Advancing Translational Sciences (NCATS).
In the library only some 7.9% were active in any assay of this set; here they are far more common.
KB-3-1 cytotox = kills parental KB-3-1 adenocarcinoma cells. KB-3-1 viability, CellTiter-Glo ATP luminescence, 72 h. Potency, µM (titrated, usually from 46.1 µM), actives largely listed as cytotoxic. 400,000 tested, 1.4% active. AID 1347075; also: nearly all actives have a fitted effect of over 60% in size
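Cells are dispensed, compounds pinned in, plates held at 37 °C for 72 h, then CellTiter-Glo is added and luminescence read after 10 minutes. Cell line: parental KB-3-1 in phenol-red-free DMEM, 10% FBS.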
HT1080NT lethal = kills 2HG-producing HT-1080-NT fibrosarcoma cells; HT-1080-NT fibrosarcoma viability, CellTiter-Glo ATP luminescence, 48 h; Potency, µM (series often up to 46.1 µM), usual class: cytotoxic; 360,000 tested, 1.6% active;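 also: NT is the 2HG producing partner of a matched IDH1 knockdown line; nearly all actives have a fitted effect of over 55% in size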
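Viability by CellTiter-Glo luminescence after 48 h compound exposure at 37C of HT-1080-NT cells (750/well, RPMI, 5% FBS). % activity scaled between DMSO wells and medium-only wells, then curve-fitted and categorized by curve class.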
HT1080 IDH1KD tx = HT-1080 IDH1 knockdown cell toxicity (counter line) | Potency, µM (top dose mostly 46.1 µM), most hits filed as cytotoxic | HT-1080 IDH1 knockdown viability, ATP luminescence, 48 h | 360,000 tested, 2% active
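Assay cells: HT-1080 with IDH1 knockdown, 750 per well, RPMI/5% FBS. Exposure: 48 h at 37 °C following 2 h pre-incubation. Read: CellTiter-Glo luminescence; fitted concentration-response, curve class assigned.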
MCF10A rereplic = induces DNA re-replication in MCF 10a normal breast cells; MCF 10A DNA re-replication, Hoechst nuclear intensity, 48 h; 350,000 tested, 2.9% active; Potency, µM (titrated, usually from 46.1 µM), usual class: activators; AID 624296; also: nearly all actives have a fitted effect of over 50% in size
SW480 rereplic = inducers of DNA re-replication in SW480 colon cancer cells; SW480 DNA re-replication, Hoechst DNA content imaging, 48 h; Potency, µM (series often up to 46.1 µM), actives largely listed as activators; 340,000 tested, 1.8% active; also: nearly all actives have a fitted effect of over 55% in size
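Treated cells incubate 48 hr (37 C, 5% CO2), are stained 40 min with Hoechst, and nuclear fluorescence is enumerated; a rise in nuclei with high DNA signal marks re-replication.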
KB-V1 MDR tox = KB-V1 MDR subline cytotoxicity; KB-V1 MDR cells viability, CellTiter-Glo, 72 h; AID 1347076; 400,000 tested, 3.4% active; Potency, µM (doses to about 46.1 µM), actives largely listed as cytotoxic; also: nearly all actives have a fitted effect of over 60% in size
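Readout: CellTiter-Glo luminescence, 10 min after addition. Cells: KB-V1 MDR subline, 72 h at 37 degrees C with compound. Analysis: corrected, normalized data fitted to concentration-effect curves.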
A number is an active result; [ ] = another dose, or the depositor's remark. Calls follow the shape of the dose curve; as a rule, active = well fitted curve in the direction sought with a large enough effect; inconclusive = small, poorly fitted or top-dose-only effect, or another doubt; inactive = no such curve, though single readings can be large; an effect the other way counts as inactive or inconclusive.

For CCC(c1nnnn1CCc1ccccc1)N(Cc1ccco1)Cc1cc2cccc(C)c2[nH]c1=O (stereo not given) the results were KB-3-1 cytotox inconclusive, HT1080NT lethal inactive, HT1080 IDH1KD tx inactive, MCF10A rereplic inconclusive, SW480 rereplic inactive and KB-V1 MDR tox 7.31µM.
O=C(Nc1nc2ccc(S(=O)(=O)N3CCCC3)cc2s1)C1CCCCC1 was read as KB-3-1 cytotox 2.59µM, HT1080NT lethal 20.6µM, HT1080 IDH1KD tx 14.6µM, MCF10A rereplic 10.3µM, SW480 rereplic 7.31µM and KB-V1 MDR tox 3.66µM.
For COC(=O)CCC(=O)NS(=O)(=O)c1ccc(N=NN2CCOCC2)cc1 the results were KB-3-1 cytotox inactive, HT1080NT lethal inactive, HT1080 IDH1KD tx inactive, MCF10A rereplic inactive, SW480 rereplic inactive and KB-V1 MDR tox inactive.
`Cc1ccc(-n2nnnc2CS(=O)(=O)c2ccccc2)c(C)c1` gave KB-3-1 cytotox inactive, HT1080NT lethal inactive, HT1080 IDH1KD tx inactive, MCF10A rereplic inactive, SW480 rereplic inactive and KB-V1 MDR tox inactive.
For CC(C)(C)c1csc(NNC(=O)c2ccc(Br)cc2)n1 the results were KB-3-1 cytotox inconclusive, HT1080NT lethal inconclusive, HT1080 IDH1KD tx 9.2µM, MCF10A rereplic inconclusive, SW480 rereplic inactive and KB-V1 MDR tox inconclusive.
COc1ccc(-c2cn(-c3ccc(Br)cc3)c3[n+]2CCS3)cc1 was read as KB-3-1 cytotox 8.2µM, HT1080NT lethal inactive, HT1080 IDH1KD tx inactive, MCF10A rereplic inactive, SW480 rereplic inactive and KB-V1 MDR tox inactive.
`Cn1c(N)c(C(C[N+](=O)[O-])c2ccccc2Cl)c(=O)n(C)c1=O` (stereo not given) gave KB-3-1 cytotox inactive, HT1080NT lethal inactive, HT1080 IDH1KD tx inactive, MCF10A rereplic inconclusive, SW480 rereplic inconclusive and KB-V1 MDR tox inactive.
Screening Clc1ccc(CN(CC2CCCO2)C(c2cccs2)c2nnnn2C2CCCC2)cc1 (stereo not given) returned KB-3-1 cytotox inconclusive, HT1080NT lethal inactive, HT1080 IDH1KD tx inactive, MCF10A rereplic inconclusive, SW480 rereplic inactive and KB-V1 MDR tox 21µM.
`Cc1nn(-c2ccccc2)c(C)c1/C=N/NC(=O)c1cccs1` gave KB-3-1 cytotox inconclusive, HT1080NT lethal inactive, HT1080 IDH1KD tx inactive, MCF10A rereplic inactive, SW480 rereplic inconclusive and KB-V1 MDR tox 21µM.
`CCN(CC(=O)Nc1ccccc1OC)C(=O)c1ccc2[nH]c3c(c2c1)CC(C)CC3` (stereo not given) gave KB-3-1 cytotox inconclusive, HT1080NT lethal inconclusive, HT1080 IDH1KD tx inconclusive, MCF10A rereplic 18µM, SW480 rereplic inactive and KB-V1 MDR tox inactive.
N#Cc1c(-c2ccco2)cc(C2CC2)nc1SCC(=O)c1ccccc1 was read as KB-3-1 cytotox inactive, HT1080NT lethal inactive, HT1080 IDH1KD tx inconclusive, MCF10A rereplic inconclusive, SW480 rereplic inactive and KB-V1 MDR tox inconclusive.
CC1(C)NC(C)(C)/C(=C\c2cccs2)C(=O)C1=O was read as KB-3-1 cytotox inconclusive, HT1080NT lethal inactive, HT1080 IDH1KD tx inactive, MCF10A rereplic inactive, SW480 rereplic inactive and KB-V1 MDR tox inactive.
`COc1cccc(/C=N/NC(=O)c2ccc3nc[nH]c3c2)c1O` gave KB-3-1 cytotox inactive, HT1080NT lethal inconclusive, HT1080 IDH1KD tx inconclusive, MCF10A rereplic inactive, SW480 rereplic inconclusive and KB-V1 MDR tox inactive.
Screening Cc1cc(C(=O)CCl)c(C)n1Cc1ccco1 returned KB-3-1 cytotox inactive, HT1080NT lethal inconclusive, HT1080 IDH1KD tx inconclusive, MCF10A rereplic inconclusive, SW480 rereplic inconclusive and KB-V1 MDR tox inactive.
O=c1c(Cl)c(O)c2cccc3c4ccccc4n1c23 was read as KB-3-1 cytotox inactive, HT1080NT lethal inactive, HT1080 IDH1KD tx inactive, MCF10A rereplic 23µM, SW480 rereplic inactive and KB-V1 MDR tox inconclusive.
For Cc1c(C(=O)OCC(=O)N2C(C)CCCC2C)oc2ccccc12 (stereo not given) the results were KB-3-1 cytotox inactive, HT1080NT lethal inactive, HT1080 IDH1KD tx inactive, MCF10A rereplic inactive, SW480 rereplic inactive and KB-V1 MDR tox inactive.
Screening COCCNCCCCOc1ccccc1-c1ccccc1 returned KB-3-1 cytotox inactive, HT1080NT lethal inactive, HT1080 IDH1KD tx inactive, MCF10A rereplic inactive, SW480 rereplic inactive and KB-V1 MDR tox inconclusive.
Screening Cc1ccc(NC(=O)CN(C)C(=O)c2ccc3[nH]c4c(c3c2)CC(C)CC4)cc1 (stereo not given) returned KB-3-1 cytotox inconclusive, HT1080NT lethal inactive, HT1080 IDH1KD tx inactive, MCF10A rereplic inconclusive, SW480 rereplic inconclusive and KB-V1 MDR tox 15µM.
Screening COc1ccc2nc(/C(C#N)=C\c3ccc(C(=O)O)cc3)[nH]c2c1 returned KB-3-1 cytotox inactive, HT1080NT lethal inactive, HT1080 IDH1KD tx inconclusive, MCF10A rereplic inactive, SW480 rereplic 18µM and KB-V1 MDR tox inactive.
For COc1cc(C(=O)Oc2ccccc2/C=N/NC(=O)c2ccc(Cl)cc2)cc(OC)c1OC the results were KB-3-1 cytotox 5.2µM, HT1080NT lethal inconclusive, HT1080 IDH1KD tx inconclusive, MCF10A rereplic inconclusive, SW480 rereplic inconclusive and KB-V1 MDR tox inconclusive.
Cc1ccc(NC(=O)c2cc(=O)c3ccccc3o2)cc1S(=O)(=O)N1CCOCC1 was read as KB-3-1 cytotox inactive, HT1080NT lethal inactive, HT1080 IDH1KD tx inactive, MCF10A rereplic inactive, SW480 rereplic inactive and KB-V1 MDR tox 16µM.
COc1ccccc1N1CCN(/N=C/c2cccc(Cl)c2)CC1 was read as KB-3-1 cytotox inactive, HT1080NT lethal inactive, HT1080 IDH1KD tx inactive, MCF10A rereplic inconclusive, SW480 rereplic inactive and KB-V1 MDR tox inactive.
CN1C2CCC1/C(=C\c1ccc(F)cc1)C(=O)/C2=C/c1ccc(F)cc1 was read as KB-3-1 cytotox inconclusive, HT1080NT lethal inactive, HT1080 IDH1KD tx inactive, MCF10A rereplic inactive, SW480 rereplic inconclusive and KB-V1 MDR tox 23µM.
For Cc1cccc(C)c1NC(=O)CCCSc1nnc(-c2ccc(Cl)cc2)n1-c1ccccc1 the results were KB-3-1 cytotox 4.1µM, HT1080NT lethal inactive, HT1080 IDH1KD tx inconclusive, MCF10A rereplic inconclusive, SW480 rereplic inconclusive and KB-V1 MDR tox 2.9µM.
Screening c1ccc(CN2CCC(N3CCC(N4CCCCCC4)CC3)CC2)cc1 returned KB-3-1 cytotox inactive, HT1080NT lethal inactive, HT1080 IDH1KD tx inactive, MCF10A rereplic inconclusive, SW480 rereplic inconclusive and KB-V1 MDR tox inactive.
Fc1ccc(C2CC(c3ccco3)=NN2c2ccccc2)cc1 (stereo not given) was read as KB-3-1 cytotox inactive, HT1080NT lethal inactive, HT1080 IDH1KD tx inactive, MCF10A rereplic 0.92µM, SW480 rereplic 21µM and KB-V1 MDR tox inactive.
For C#CCOCCOCCOCCNc1nc(N2CCN(C(=O)CCCCCCCCCCNC(=O)[C@H](CCCCN)n3cc(C)nn3)CC2)nc(N2CCN(C(=O)CCCCCCCCCCNC(=O)[C@H](CCCN=C(N)N)n3cc(C[C@@H](C)CC)nn3)CC2)n1 the results were KB-3-1 cytotox inconclusive, HT1080NT lethal inconclusive, HT1080 IDH1KD tx inconclusive, MCF10A rereplic inconclusive, SW480 rereplic inactive[9.22 µM] and KB-V1 MDR tox inconclusive.
